Results on five compounds are retold here after PubChem BioAssay.

Activity calls are given as the source filed them.

Experiment [1] in a line: optical density shifts of acrAB sulA E. coli – strain DRC41, OD650, 48 h, E. coli filamentation inducer project, primary screen (AID 1152).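 Note: E. coli MC1000 strain DRC41 lacking acrAB efflux pump and sulA.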 Conditions: higher = more signal, called active from +8 up or from −8 down.
Experiment [2] can be described thus: probe aLefty1 binding on compound microarray – biochemical, small-molecule microarray, 635/667 nm fluorescence, primary screen (AID 1153).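 Note: score merges spot fluorescence with signal-to-noise ratio from the scanned slide images.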 Conditions: higher = more signal.
A short description of experiment [3]: plasmodial surface anion channel blockers, osmotic lysis – cell-based, P. falciparum Indochina, OD700, 1 h, primary screen (AID 1154). Conditions: P. falciparum Indochina infected RBC osmotic lysis, higher = more signal, called active from +8 up or from −8 down.
Experiment [4] is described as follows: plasmodial surface anion channel blockers, osmotic lysis – cell-based, P. falciparum Indochina, OD700, 2 h, primary screen (AID 1155).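 Note: lysis reports solute entry through the parasite surface anion channel PSAC.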 Conditions: P. falciparum Indochina infected erythrocytes, higher = more signal, called active from +8 up or from −8 down.
Experiment [5] can be described thus: changes in parasitized red cell lysis, either direction – P. falciparum Indochina, OD700, 3 h, PSAC antagonist project, primary screen (AID 1156). As to conditions: P. falciparum-infected erythrocytes, osmotic lysis, higher = more signal, called active from +8 up or from −8 down.
Experiment [6] in a line: plasmodial surface anion channel blockers, osmotic lysis – cell-based, P. falciparum Indochina, OD700, 18 h, primary screen (AID 1157). As to conditions: P. falciparum Indochina infected erythrocytes, osmotic lysis OD700, 18 h; higher = more signal, called active from +8 up or from −8 down.
The nature of experiment [7]: S6 kinase pathway phospho-S6 level changes – cell-based, A549, cytoblot, luminescence, serum-stimulated, primary screen (AID 1158).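 Note: serum-stimulated A549 lung adenocarcinoma cells; signal is phosphorylated S6 detected by cytoblot immunostaining with HRP secondary.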 As to conditions: 5 h, higher = more signal.
For experiment [8], the target named is NADPH oxidase 2 (Homo sapiens) (UniProt P04839). Nature of the experiment: compounds shifting NOX2 Amplex Red fluorescence – cell-based, HEK293-NOX2, PMA-stimulated, NOX inhibitor project, primary screen (AID 1159). Note: test concentration not given here. As to conditions: 45 min, higher = more signal, called active from +8 up or from −8 down.
Chain of NADPH oxidase 2 (Homo sapiens) (P04839 whole entry, looked up): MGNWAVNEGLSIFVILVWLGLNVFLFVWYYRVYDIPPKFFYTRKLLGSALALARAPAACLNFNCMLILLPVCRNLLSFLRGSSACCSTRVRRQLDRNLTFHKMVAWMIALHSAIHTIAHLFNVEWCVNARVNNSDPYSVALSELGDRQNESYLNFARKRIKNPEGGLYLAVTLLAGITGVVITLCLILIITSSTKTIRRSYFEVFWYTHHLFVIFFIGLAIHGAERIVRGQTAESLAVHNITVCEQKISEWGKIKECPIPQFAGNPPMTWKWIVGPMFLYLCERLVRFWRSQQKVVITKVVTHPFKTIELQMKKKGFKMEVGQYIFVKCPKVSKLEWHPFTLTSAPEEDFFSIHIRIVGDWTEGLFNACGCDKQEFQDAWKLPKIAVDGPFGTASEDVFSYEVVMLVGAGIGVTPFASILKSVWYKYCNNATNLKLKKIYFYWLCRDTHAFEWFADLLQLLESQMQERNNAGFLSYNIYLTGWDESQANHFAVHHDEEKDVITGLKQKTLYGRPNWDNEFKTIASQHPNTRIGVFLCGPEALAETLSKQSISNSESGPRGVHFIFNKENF
The target of experiment [9] is NADPH oxidase 4 (Homo sapiens) (UniProt Q9NPH5). Nature of the experiment: compounds shifting NOX4 Amplex Red fluorescence – cell-based, HEK293-NOX4, tetracycline-induced, NOX inhibitor project, primary screen (AID 1160). Conditions: HEK293-NOX4, Amplex Red H2O2 fluorescence, 45 min; higher = more signal, called active from +8 up or from −8 down.
Chain of NADPH oxidase 4 (Homo sapiens) (Q9NPH5 whole entry, looked up): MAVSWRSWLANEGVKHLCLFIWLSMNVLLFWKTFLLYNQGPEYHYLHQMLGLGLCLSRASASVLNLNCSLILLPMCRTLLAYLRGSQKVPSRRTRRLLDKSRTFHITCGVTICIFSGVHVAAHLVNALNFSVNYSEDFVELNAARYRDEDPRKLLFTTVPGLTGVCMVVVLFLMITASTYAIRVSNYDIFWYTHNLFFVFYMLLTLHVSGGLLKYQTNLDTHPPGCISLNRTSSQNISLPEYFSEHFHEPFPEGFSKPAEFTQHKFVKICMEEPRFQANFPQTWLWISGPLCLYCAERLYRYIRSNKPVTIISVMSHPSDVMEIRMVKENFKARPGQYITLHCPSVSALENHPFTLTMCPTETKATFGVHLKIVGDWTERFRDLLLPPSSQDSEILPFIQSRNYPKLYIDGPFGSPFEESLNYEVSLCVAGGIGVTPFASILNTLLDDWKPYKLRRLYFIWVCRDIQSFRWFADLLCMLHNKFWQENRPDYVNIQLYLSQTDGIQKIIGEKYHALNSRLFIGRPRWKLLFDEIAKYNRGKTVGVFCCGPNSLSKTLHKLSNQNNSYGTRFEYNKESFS
The target of experiment [10] is NADPH oxidase 5 (Homo sapiens) (UniProt Q96PH1). Nature of the experiment: compounds shifting NOX5 Amplex Red fluorescence – cell-based, HEK293-NOX5, NOX inhibitor project, primary screen (AID 1161). As to conditions: HEK293-NOX5, ionomycin, 45 min, higher = more signal.
Chain of NADPH oxidase 5 (Homo sapiens) (Q96PH1 whole entry, looked up): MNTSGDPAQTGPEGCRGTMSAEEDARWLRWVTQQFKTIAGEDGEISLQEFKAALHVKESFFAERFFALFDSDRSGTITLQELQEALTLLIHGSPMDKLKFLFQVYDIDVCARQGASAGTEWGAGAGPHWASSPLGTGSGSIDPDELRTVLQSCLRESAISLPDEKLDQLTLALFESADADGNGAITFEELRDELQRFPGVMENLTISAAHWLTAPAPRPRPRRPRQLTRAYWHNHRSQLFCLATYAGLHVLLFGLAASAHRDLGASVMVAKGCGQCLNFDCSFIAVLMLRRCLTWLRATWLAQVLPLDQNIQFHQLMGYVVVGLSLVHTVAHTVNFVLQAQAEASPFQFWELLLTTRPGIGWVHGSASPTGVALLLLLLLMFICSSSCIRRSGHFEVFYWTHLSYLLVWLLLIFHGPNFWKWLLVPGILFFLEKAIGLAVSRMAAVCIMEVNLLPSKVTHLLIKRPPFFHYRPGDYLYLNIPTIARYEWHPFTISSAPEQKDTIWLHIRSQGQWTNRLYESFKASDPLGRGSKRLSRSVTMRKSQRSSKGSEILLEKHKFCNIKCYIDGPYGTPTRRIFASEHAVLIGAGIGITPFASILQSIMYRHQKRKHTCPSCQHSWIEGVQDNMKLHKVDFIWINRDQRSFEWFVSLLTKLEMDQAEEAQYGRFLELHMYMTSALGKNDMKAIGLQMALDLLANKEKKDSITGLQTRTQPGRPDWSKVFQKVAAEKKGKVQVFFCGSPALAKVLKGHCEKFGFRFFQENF
A short description of experiment [11]: compound effects on lung adenocarcinoma cell viability – A549, calcein-AM fluorescence, 48 h, basal, profiling panel (AID 1162). Note: test concentration not given here. Conditions: higher = more signal.
Experiment [12] can be described thus: compound effects on differentiated 3T3-L1 adipocyte viability – cell-based, 3T3-L1 adipocytes, calcein-AM fluorescence, 48 h, basal, profiling panel (AID 1163). Note: test concentration not given here. As to conditions: 3T3-L1 adipocytes viability, higher = more signal.
The nature of experiment [13]: compound effects on hepatocellular carcinoma cell viability – HepG2, calcein-AM fluorescence, 48 h, basal, profiling panel (AID 1164). Note: test concentration not given here. As to conditions: higher = more signal.
The nature of experiment [14]: compound effects on multiple myeloma cell viability – MM1S, calcein-AM fluorescence, 48 h, basal, profiling panel (AID 1165). Note: test concentration not given here. Conditions: higher = more signal.
The nature of experiment [15]: calcein-AM signal in unstimulated myeloma cells – cell-based, calcein-AM fluorescence, 48 h, PK04 Diversity Set, profiling panel (AID 1166).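 Note: cells grown under basal conditions without added stimulus; test concentration not given here.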 As to conditions: RPMI8226 myeloma viability, higher = more signal.
Experiment [16] in a line: JC-1 mitochondrial signal, unstimulated HepG2 cells – cell-based, JC-1 fluorescence, 24 h, 100 nL compound, profiling panel (AID 1167). Note: test concentration not given here. As to conditions: HepG2 mitochondrial potential, higher = more signal.
A short description of experiment [17]: JC-1 mitochondrial signal, unstimulated adipocytes – cell-based, JC-1 fluorescence, 3T3-L1 adipocytes, 24 h, 100 nL compound, profiling panel (AID 1168). Note: test concentration not given here. As to conditions: JC-1 mitochondrial fluorescence, higher = more signal, called active from +8 up or from −8 down.
A short description of experiment [18]: JC-1 mitochondrial signal, unstimulated myeloma cells – cell-based, JC-1 fluorescence, RPMI8226, 24 h, 100 nL compound, profiling panel (AID 1169). Note: test concentration not given here. Conditions: JC-1 mitochondrial potential fluorescence, higher = more signal.
Experiment [19] can be described thus: JC-1 mitochondrial signal, unstimulated MM1S myeloma – cell-based, JC-1 fluorescence, 24 h, 100 nL compound, profiling panel (AID 1170). Note: test concentration not given here. Conditions: MM1S mitochondrial potential, higher = more signal.
Experiment [20] can be described thus: resazurin metabolic signal in A549 cells – cell-based, resazurin fluorescence, 24 h, PK04 Diversity Set, profiling panel (AID 1171). Note: test concentration not given here. Conditions: A549 viability, higher = more signal, called active from +8 up or from −8 down.

On to `CCOC(=O)[C@H](Cc1ccccc1)NC(=O)CCC1CC(OC(=O)NCCc2ccc(F)cc2)CC2(CCCC(COC(=O)NCCc3ccccc3OC)O2)O1` (stereo not given in full), for which the z-score in [1] is -1.1 (inactive); in experiment [3], 0.425 (inactive); in [4], 0.136 (inactive); in [5], -0.106 (inactive); in [6], 0.174 (inactive); in [7], 0.392. Also, the z-score in [8] is -0.106 (inactive); in experiment [9] it was 0.151 (inactive); in experiment [10] it was 0.294; in experiment [11] it was -0.793; in experiment [12], -0.702; in [13] it was 0.492. Besides, the z-score in experiment [14] was -2.99; in [15], -1.42; in experiment [16], 0.723; in experiment [17], 0.3 (inactive); in experiment [18] it was 0.165; in experiment [19], -1.02. The z-score in [20] was -0.301 (inactive). Besides, the composite z-score in experiment [2] was -0.0075.
In the case of `CC(=O)OC[C@H]1O[C@H](CC=NO[C@H](C)c2cn([C@H](CO)Cc3ccccc3)nn2)C=C[C@@H]1OC(C)=O`, the z-score was -0.176 (inactive) in [1]; 0.639 (inactive) in experiment [3]; 0.103 (inactive) in [4]; 0.238 (inactive) in [5]; 0.391 (inactive) in experiment [6]; -0.871 in experiment [7]. In addition, the z-score in experiment [8] was -0.0815 (inactive); in [9] it was 0.835 (inactive); in experiment [10], -1.3; in experiment [11], -0.404; in [12], -0.857; in experiment [13], -0.0224. The z-score is -0.955 in experiment [14]; -1.94 in [15]; -0.485 in experiment [16]; -0.963 (inactive) in [17]; 0.013 in experiment [18]; 0.186 in experiment [19]. Also, the z-score in experiment [20] was 0.322 (inactive). The same compound had a composite z-score in experiment [2] of -0.007.
As to `CC(C)CON=C1C[C@@H](O)[C@@H](O)[C@@H]2[C@@H]3C(=O)N(C[C@@H]4CCCO4)C(=O)[C@@H]3CC[C@@H]12`, the z-score in experiment [1] was 0.93 (inactive); in experiment [3] it was -0.441 (inactive); in experiment [4] it was -0.379 (inactive); in experiment [5], -0.611 (inactive); in experiment [6], -0.21 (inactive); in [7], 0.324. The z-score is 0.957 (inactive) in [8]; 0.816 (inactive) in experiment [9]; -0.0365 in [10]; 0.18 in [11]; -0.149 in experiment [12]; -0.622 in experiment [13]. For the same compound, the z-score in experiment [14] was -0.61; in experiment [15], -0.923; in experiment [16], -0.49; in experiment [17], 0.977 (inactive); in [18], -0.258; in experiment [19], -0.0595. For the same compound, in experiment [20], the z-score was 0.266 (inactive). Besides, in experiment [2], the composite z-score was -0.0501.
Consider `C#CCCCON=C1C[C@@H](O)[C@@H](O)[C@@H]2[C@@H]3C(=O)N(Cc4ccccc4)C(=O)[C@@H]3CC[C@@H]12`, for which the z-score is 0.292 (inactive) in [1]; 0.564 (inactive) in experiment [3]; 0.579 (inactive) in experiment [4]; -0.292 (inactive) in experiment [5]; 0.06 (inactive) in [6]; -0.507 in [7]. The z-score in experiment [8] is -0.727 (inactive); in [9] it was 0.47 (inactive); in experiment [10], 0.551; in experiment [11], 0.307; in experiment [12] it was -0.198; in experiment [13], -0.732. For the same compound, the z-score is -0.488 in experiment [14]; 0.199 in experiment [15]; 0.793 in experiment [16]; 0.89 (inactive) in [17]; -0.323 in [18]; -0.467 in [19]. For the same compound, the z-score in [20] was 0.37 (inactive). This compound also returned a composite z-score in experiment [2] of -0.0479.
Consider `CCOC(=O)C1=NO[C@@]2(C=C(Br)C3(OCCCO3)[C@H]3O[C@H]32)C1`, for which the z-score in [1] was 0.721 (inactive); in experiment [3], 0.123 (inactive); in [4], 0.105 (inactive); in experiment [5] it was 0.157 (inactive); in [6], -0.218 (inactive); in [7], -0.235. Besides, the z-score is 0.925 (inactive) in experiment [8]; -0.373 (inactive) in [9]; 0.43 in [10]; -0.433 in experiment [11]; 0.672 in [12]; 0.0307 in [13]. Moreover, the z-score in experiment [14] was 0.777; in experiment [15], -0.468; in experiment [16], 0.448; in experiment [17], 0.139 (inactive); in experiment [18] it was -0.723; in [19] it was 0.308. The z-score in experiment [20] is -0.542 (inactive). In [2], this compound showed a composite z-score of 0.026.
